From PubChem BioAssay (EPA / NIEHS)
Several values for one entry are separate records, joined by “and”; a condition that tells them apart may be missing. Equal entries are not always repeated. Records with an inconclusive call do not appear. Activity calls are given as the source filed them. How the source made its calls: active means hit-call score of the fitted dose curve at least 0.9, where 1 is the maximum; inconclusive means response in the unintended direction; inactive means score below 0.9.

Legend:
[1] = ACEA_ER_AUC_viability: ACEA Biosciences xCELLigence Real-Time Cell Analysis on Estrogen Receptor Agonism for Viability (AID 2283782);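 further: hit means loss of impedance signal meaning reduced cell growth or viability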
Procedure, shortened: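 Continuous-exposure impedance cell analysis uses T-47D cells in charcoal-stripped serum, eight 1:4 dilutions topping at 100 uM final, biological duplicate. Area under the growth curve at 80 h is fitted against DMSO baseline.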

AR (gene 367) = AR (gene 367) (UniProt P10275); test: ACEA_AR_agonist_80hr: ACEA Biosciences xCELLigence Real-Time Cell Analysis on Androgen Receptor Agonism for Proliferation (AID 2283783);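 further: hits increase impedance growth signal above DMSO baseline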
Chain of AR (gene 367) (P10275 whole entry, looked up): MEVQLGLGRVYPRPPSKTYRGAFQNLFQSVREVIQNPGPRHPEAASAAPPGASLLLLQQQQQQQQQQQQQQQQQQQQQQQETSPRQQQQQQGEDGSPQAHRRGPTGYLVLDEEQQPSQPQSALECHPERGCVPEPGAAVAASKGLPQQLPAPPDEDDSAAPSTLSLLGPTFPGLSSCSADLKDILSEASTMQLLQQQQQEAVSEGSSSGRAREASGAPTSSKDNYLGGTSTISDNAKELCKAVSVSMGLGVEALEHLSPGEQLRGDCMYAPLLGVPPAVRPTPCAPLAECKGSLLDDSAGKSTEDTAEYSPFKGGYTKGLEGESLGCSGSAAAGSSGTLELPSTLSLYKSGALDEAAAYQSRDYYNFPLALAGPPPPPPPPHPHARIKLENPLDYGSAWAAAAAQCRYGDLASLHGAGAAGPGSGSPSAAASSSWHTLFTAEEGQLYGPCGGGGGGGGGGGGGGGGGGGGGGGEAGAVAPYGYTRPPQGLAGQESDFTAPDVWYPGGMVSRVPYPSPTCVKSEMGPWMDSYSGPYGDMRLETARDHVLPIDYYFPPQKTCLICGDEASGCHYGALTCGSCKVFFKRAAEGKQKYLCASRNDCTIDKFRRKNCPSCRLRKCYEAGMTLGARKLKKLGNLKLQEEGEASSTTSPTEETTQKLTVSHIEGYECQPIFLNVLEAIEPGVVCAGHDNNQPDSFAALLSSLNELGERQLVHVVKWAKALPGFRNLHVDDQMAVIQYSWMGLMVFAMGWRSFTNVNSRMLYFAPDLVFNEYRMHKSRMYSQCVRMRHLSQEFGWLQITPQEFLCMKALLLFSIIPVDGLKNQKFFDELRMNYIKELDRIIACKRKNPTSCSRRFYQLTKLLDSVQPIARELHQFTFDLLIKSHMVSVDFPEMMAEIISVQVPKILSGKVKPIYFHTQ
Procedure, shortened: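 Real-time cell-growth kinetics were recorded by electrode impedance in 22Rv1 cells exposed to test chemicals up to 100 uM final; the 80 h timepoint served as the readout, fitted upward relative to DMSO controls, in biological duplicate.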

[2] = STM_H9_NormalizedViability: Cytotoxicity Assessment at 120 hours in the Stemina devTOX quickPredict H9 human embryonic stem cell (hESC)-based Assay (AID 2283784)
Procedure, shortened: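 Viability endpoint: background-corrected CellTiter-Fluor RFU expressed relative to the 0.1% DMSO mean on each plate. Undifferentiated H9 cells were treated with daily re-dosing and media change, and loss of signal was fitted.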

ClC1=C(Cl)C(Cl)(Cl)C(Cl)=C1Cl
AC50 [1]: 71.2 µM (active)

CCCCCCCCCCCCCC[N+](C)(C)C
AC50 [1]: 15.9 µM (active) and 6.59 µM (active)

c1ccc2c(c1)Cc1ccccc1-2
outcome [1]: inactive

NC(=O)N(O)[C@@H]1C=C[C@H](Oc2cccc(Oc3ccc(F)cc3)c2)C1
AC50 [1]: 92.6 µM (active)

CC(C)(C)CC(C)(C)c1ccc(O)c(-n2nc3ccccc3n2)c1
AC50 [1]: 21.6 µM (active)

O=C(O)c1ccccc1C(c1ccc(O)cc1)c1ccc(O)cc1
outcome [1]: inactive

CC(O)CO (centres undefined)
outcome [1]: inactive

O=[N+]([O-])c1ccc(O)cc1
outcome [1]: inactive

O=C(O)Cc1cc(I)c(Oc2cc(I)c(O)c(I)c2)c(I)c1
outcome [1]: inactive

OCCC(F)(F)C(F)(F)C(F)(F)C(F)(F)C(F)(F)C(F)(F)C(F)(F)C(F)(F)F
outcome [1]: inactive

NC(=O)N1C(=O)C(C(=O)c2cc(Cl)cs2)c2cc(F)c(Cl)cc21 (centres undefined)
AC50 [1]: 87.5 µM (active)

Cc1cc(C)c(O)c(C)c1
outcome [1]: inactive

FC(F)(I)C(F)(F)C(F)(F)C(F)(F)C(F)(F)C(F)(F)I
AC50 [1]: 45 µM (active)

Oc1cc2ccccc2c2ccccc12
AC50 [1]: 4.66 µM (active)
outcome (AR (gene 367)): inactive

CCCCCCCCCCCCc1ccccc1S(=O)(=O)O
AC50 [1]: 83.7 µM (active)
outcome (AR (gene 367)): inactive
outcome [2]: inactive

CC(C)(C)c1cccc(C(C)(C)C)c1O
outcome [1]: inactive

O=c1c(-c2ccc(O)cc2)coc2cc(O)ccc12
outcome (AR (gene 367)): inactive

Cc1cc(CCN2CCN(c3nsc4ccccc34)CC2)cc2c1NC(=O)CC2(C)C
AC50 [1]: 18.2 µM (active)
AC50 [2]: 6.3 µM (active)

CN1CCN(c2ccccc2/C=C2\SCCN(c3ccc(Cl)c(Cl)c3)C2=O)CC1
AC50 [1]: 50 µM (active)
outcome [2]: inactive
